Source: PubChem BioAssay (National Center for Advancing Translational Sciences (NCATS))
Rows were chosen to be rich in hits. Some 12% of all compounds tested hit in one or more screens of this group.
PLK1 PBD inh: PLK1 (human) polo-box domain binding inhibition; P53350; Plk1 PBD binding of FITC phosphopeptide, fluorescence polarization; Potency, µM, for inactives: max response, negative = inhibition, usual class: inhibitors; hit rate 2.8% among 360,000; also: potency is read from the fitted curve at half-maximal effect; series mostly up to about 57 µM; % is scaled to controls: 0 for no effect and ±100 for the full control effect; nearly all actives have a fitted effect of over 65% in size
JMJD2A Tudor: inhibitors of human JMJD2A Tudor domain | AID 504339 | AlphaScreen JMJD2A-Tudor / H3K4me3 peptide binding | hit rate 4.4% among 390,000 | Potency, µM (series often up to 114 µM), without a hit: at the highest dose activity change, negative = inhibition, most hits filed as inhibitors | O75164; also: potency is read from the fitted curve at half-maximal effect; % is scaled to controls: 0 for no effect and ±100 for the full control effect; nearly all actives have a fitted effect of over 50% in size
G9a inh: G9a (human) methyltransferase inhibition | AID 504332 | G9a H3K9 monomethylation, AlphaScreen, 2 h | Potency, µM (series often up to 102 µM), without a hit: top-dose activity, negative = inhibition, hits mostly inhibitors | hit rate 8.8% among 350,000 | Q96KQ7; also: potency is read from the fitted curve at half-maximal effect; % is scaled to controls: 0 for no effect and ±100 for the full control effect; nearly all actives have a fitted effect of over 75% in size
Target sequence (Q96KQ7 913-1193 limits assumed): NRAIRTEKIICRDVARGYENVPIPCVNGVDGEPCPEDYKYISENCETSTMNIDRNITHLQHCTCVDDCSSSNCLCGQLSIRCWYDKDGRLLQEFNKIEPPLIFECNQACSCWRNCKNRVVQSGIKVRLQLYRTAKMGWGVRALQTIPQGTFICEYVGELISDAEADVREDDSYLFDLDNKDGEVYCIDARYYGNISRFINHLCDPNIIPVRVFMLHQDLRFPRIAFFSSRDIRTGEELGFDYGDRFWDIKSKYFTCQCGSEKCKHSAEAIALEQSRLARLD
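Quantitative HTS format: methyltransferase activity on a biotin-tagged H3K9 peptide is measured by AlphaScreen, using a rabbit anti-monomethyl-H3K9 antibody with streptavidin donor and anti-IgG acceptor beads. Final levels are 20 nM enzyme, 500 nM peptide, 20 uM SAM; 2 h RT.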
PI5P4K alpha inh: blocks human PI5P4K alpha kinase activity; P48426; PI5P4Kalpha enzyme, ADP-Glo luminescence, 60 min; stronger effect = lower value; max response, %; hit rate 1.2% among 330,000; active = max response of -50% or lower; inconclusive = between -30% and -50%; inactive = -30% or higher; also: value at the top dose of about 77 µM; % is scaled to controls: 0 for no effect and ±100 for the full control effect
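Luminescence from ADP-Glo served as readout of PI5P4Kalpha activity in a qHTS format. Reaction: enzyme, substrate, compound, ATP at 5 microM final, 60 min at RT.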
HP1b binding inh: inhibitors of HP1-beta chromodomain binding to methylated histone tails. P83916. AlphaScreen HP1-beta / biotin-H3K9me3 peptide binding. Potency, µM (titrated, usually from 114 µM), for inactives: at the highest dose activity change, negative = inhibition, hits mostly inhibitors. hit rate 0.56% among 390,000. AID 540317; also: potency is read from the fitted curve at half-maximal effect; nearly all actives have a fitted effect of over 70% in size
Target sequence (P83916 whole entry, looked up): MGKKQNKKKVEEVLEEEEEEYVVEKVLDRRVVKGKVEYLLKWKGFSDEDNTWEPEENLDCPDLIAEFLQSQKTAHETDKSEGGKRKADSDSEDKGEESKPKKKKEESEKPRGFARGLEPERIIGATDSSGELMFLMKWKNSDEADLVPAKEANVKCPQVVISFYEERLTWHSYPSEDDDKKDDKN
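HP1-beta protein (50 nM final) preincubated 30 min at room temperature with biotinylated H3(1-18)K9me3 peptide (50 nM) in PBS pH 7.4, 0.01% Tween-20, then compound added for 30 min. AlphaScreen streptavidin donor/nickel chelate acceptor beads (10 ug/mL final), 30 min dark, luminescence read.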
BAZ2B block: inhibitors of human BAZ2B bromodomain; hit rate 4.4% among 360,000; Q9UIF8; AlphaScreen BAZ2B-H3K14Ac peptide displacement; Potency, µM (series often up to 114 µM), for inactives: at the top dose activity change, negative = inhibition, usual class: inhibitors; AID 504333; also: potency is read from the fitted curve at half-maximal effect; % is scaled to controls: 0 for no effect and ±100 for the full control effect; nearly all actives have a fitted effect of over 60% in size
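In this displacement format the biotinylated H3(5-23) peptide acetylated at Lys14 serves as ligand at 50 nM, with BAZ2B at 50 nM in PBS pH 7.4 containing 0.01% Tween-20. Donor and acceptor beads are 10 ug/mL final.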
* marks the source's active call; other numbers are inactive results; u = inconclusive; x = no result given; ! = not confirmed by another sample; [ ] = dose if it differs, or a comment. Unless noted, calls follow the shape of the dose curve; as a rule, active = well fitted curve in the direction sought with a large enough effect; inconclusive = small, poorly fitted or top-dose-only effect, or another doubt; inactive = no such curve, though single readings can be large; an effect the other way counts as inactive or inconclusive.

SMILES | PLK1 PBD inh | JMJD2A Tudor | G9a inh | PI5P4K alpha inh | HP1b binding inh | BAZ2B block
COc1cc(-c2nnc3sc(Cc4ccccc4)nn23)cc(OC)c1OC | 26.7µM* | u | 35.5µM* | u | u | -30.0%
CC(C)(C)OC(=O)Cc1nnc(C(C(=O)OCc2ccccc2)c2ccccc2)o1 (centres undefined) | x | 9.6% | x | x | x | x
S=C(NCCN1CCOCC1)N/N=C/c1c2ccccc2cc2ccccc12 | -14.3% | -36.0% | 2.5% | 1.8 | 21.8% | -11.4%
COc1ccc(C(=O)NCCn2cc(SCC(=O)NCCc3ccc(OC)c(OC)c3)c3ccccc32)cc1 | x | -20.5% | -43.7%[59 µM] | x | 16.7% | u
Cc1oc(-c2ccc(Cl)cc2)nc1CN1CCCC(C(=O)N2CCOCC2)C1 (centres undefined) | -10.0% | -11.6% | u | -11.4 | 39.5% | -13.7%[57.1 µM]
CCOc1nc(NC2CCCC2)nc(N2CCC(C)CC2)n1 | 18.9µM* | 4.8% | 17.9% | 2.7 | 18.9% | -27.9%
CCOc1ccc(CCNC(=O)C2CCN(C(=O)c3cc4sccc4n3CC)CC2)cc1OCC | x | -17.5% | 1.7%[59 µM] | x | 34.3% | -38.2%
Cc1ccc(N2C(=O)c3ccccc3C2C(=O)c2ccc(C)c(C)c2O)cc1 (centres undefined) | -13.0% | 50.1µM* | x | 7.6 | u | -13.1%
Cc1cccc(NC(=O)c2cc3c(=O)n4ccccc4nc3n2C)c1C | x | -15.5% | 8.2%[59 µM] | x | 8.2% | 2.8%
Cc1ccc(/C=N/n2c(-c3cccnc3)n[nH]c2=S)s1 | -6.0% | 4.47µM* | 0.794µM* | -15.3 | -8.9% | -6.7%
CCN(CC)c1ncnc2sc3c(c12)CCC3 | -8.3% | 9.8% | 39.8µM* | -3.2 | 33.5% | -7.3%
CCCN(Cc1ccccc1)C(=S)Nc1cccc(C(F)(F)F)c1 | -2.9% | 8.8% | 18.6%[59 µM] | 12.4 | 59.9% | -0.2%
Oc1ccc2ccccc2c1-c1sc(Nc2ccccc2)n[n+]1-c1ccc(F)cc1 | -20.0% | u | 39.8µM* | 0.8 | 20.6% | u
Cc1csc(NC(=O)c2nc3nc(C)cc(C)n3n2)n1 | -0.9% | 79.4µM* | u | -4.4 | 4.3% | u
Cc1cc(C)n(C(=O)CSc2nnc(SCC(=O)n3nc(C)cc3C)s2)n1 | -2.2% | -26.4% | 79.4µM* | -18.8 | 24.6% | 22.4%
O=C(Nc1sc2c(c1C(=O)O)CCC2)c1ccc(F)cc1 | -22.9% | -18.9% | 39.8µM* | -27.7 | 19.4% | u
CC(=O)Nc1ccc(Cl)cc1C(=O)c1ccc[nH]1 | -1.9% | x | x | 1.7 | x | x
COc1ccc(OC)c(NC(=O)CC2SC(=Nc3ccccc3)N(CCc3ccccn3)C2=O)c1 (centres undefined) | -23.8% | u | u | 1.7 | 6.0% | u
CC(C(=O)Nc1ccc2c(c1)OCO2)N(C)CC(=O)Nc1ccc(Cl)cc1 (centres undefined) | 1.2% | 2.24µM* | x | -4.5 | u | x
O=C(NCCCn1ccnc1)C(=O)NCC1OCCN1S(=O)(=O)c1ccccc1 (centres undefined) | -7.5% | u | 18.7% | -3.3 | 33.1% | 22.4µM*
O=C(Nc1cc(S(=O)(=O)N2CCCCC2)ccc1N1CCOCC1)c1ccc(F)cc1 | -1.8% | -7.6% | -33.3% | 5.9 | 45.9% | 11.0%
O=C(NCCc1ccc(F)cc1)C1CCN(C(=O)Nc2ccccc2)CC1 | -1.3% | -18.6% | 22.6%[12.7 µM] | -0.2 | 44.7% | -4.7%
Cc1ccc(C)c(NC(=S)NNC(=O)c2cc3c(s2)CCC(C)C3)c1 (centres undefined) | -11.8% | -32.3% | 35.5µM* | -9.9 | -19.3% | -6.1%
Cc1nc2ccc(S(=O)(=O)NC(C(=O)N3CCN(c4cccc(Cl)c4)CC3)C(C)C)cc2s1 (centres undefined) | x | -18.2% | -25.6%[59 µM] | x | 39.9% | -18.3%
Cc1cc(C(=O)NNC(=S)NCc2ccco2)n(C)n1 | 21.2µM* | u | u | -3.4 | u | 5.6%
FC(F)(F)c1ccc2c(c1)C1C=CCC1C(c1ccncc1)N2 (centres undefined) | -25.3% | u | u | -2.8 | -8.2% | 44.7µM*
COc1ccc(N2CCN(Cc3nnc(-c4cccc(Br)c4)o3)CC2)cc1 | x | 79.4µM* | 11.2µM* | x | u | 44.7µM*
Cn1sc2ccccc2c1=O | 4.74µM* | x | x | u | x | x
O=C(COC(=O)CCc1nc2ccccc2c(=O)[nH]1)NC(=O)NC1CCCC1 | -14.0% | -30.9% | 10µM* | 0.4 | 33.4% | -0.5%
